Test results reported in PubChem BioAssay.
The source made the active and inactive calls. Unless noted, the rule behind the calls is not given here.

Legend:
[1] = resazurin metabolic signal in HepG2 cells – cell-based, resazurin fluorescence, 24 h, PK04 Diversity Set, profiling panel (AID 1172); conditions: HepG2 viability, higher = more signal
[2] = budding yeast growth changes without added modifier – OD600, strain BY4716, 24 h, basal condition, primary screen (AID 1173); conditions: S. cerevisiae BY4716 growth, OD600, 24 h; higher = more signal, called active from +8 up or from −8 down
[3] = viability profiling in MM1S myeloma cells – cell-based, resazurin fluorescence, basal, 24 h, PK04 Diversity Set, profiling panel (AID 1174); conditions: higher = more signal, called active from +8 up or from −8 down;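 note: MM1S multiple myeloma cell line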
[4] = molecular target: Dihydroorotate dehydrogenase (quinone), mitochondrial (Plasmodium falciparum (isolate 3D7)) (UniProt Q08210); experiment: inhibition of P. falciparum DHODH – biochemical, C-terminal His tag, absorbance 600 nm, primary screen (AID 1175); conditions: PfDHODH enzyme, DCIP absorbance 600 nm; higher = more signal, called active from +8 up or from −8 down;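 note: recombinant parasite enzyme with a five histidine tag at its C terminus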
[5] = inhibition of PAO1 biofilm formation – strain PAO1, LB-PBS medium, absorbance 600 nm, primary screen (AID 1176); conditions: P. aeruginosa PAO1 growth/biofilm, A600, 12 h; higher = more signal
[6] = growth modulation of vineyard yeast isolate – strain RM11-1a, OD600, basal, 24 h, primary screen (AID 1177);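 note: cultures grown under basal conditions with no added stressor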; conditions: S. cerevisiae RM11-1a growth, OD600, 24 h; higher = more signal, called active from +8 up or from −8 down
[7] = growth of efflux-deficient E. coli DRC39 – strain DRC39, OD650, 24 h, E. coli filamentation inducers, primary screen (AID 1178);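 note: growth measured as culture turbidity by optical density at 650 nm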; conditions: E. coli DRC39 acrAB, higher = more signal, called active from +8 up or from −8 down
[8] = growth of efflux-deficient E. coli DRC39 – strain DRC39, OD650, 48 h, E. coli filamentation inducers, primary screen (AID 1179);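 note: screen aims at cell division blockers that make cells filament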; conditions: E. coli DRC39 delta-acrAB growth, higher = more signal, called active from +8 up or from −8 down
[9] = viability profiling in RPMI8226 myeloma cells – cell-based, resazurin fluorescence, basal, 24 h, PK04 Diversity Set, profiling panel (AID 1180); conditions: higher = more signal;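 note: RPMI8826 multiple myeloma cell line at 5000 cells per well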
[10] = molecular target: E3 ubiquitin-protein ligase XIAP (Homo sapiens) (UniProt P98170); experiment: small molecules binding XIAP protein – biophysical, small-molecule microarray, fluorescence 635 nm, primary screen (AID 1181); conditions: higher = more signal;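 note: score merges 667 nm emission and signal to noise over triplicate slides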
[11] = system: XIP peptide (Xip251-270) binding; experiment: XIP fragment 251-270 binding compounds – biochemical, small-molecule microarray, fluorescence 635/667 nm, 0.1 µg/mL protein, primary screen (AID 1182); conditions: fluorescent protein binding, 635 nm, higher = more signal, called active from +8 up or from −8 down
[12] = system: XIP peptide (Xip251-270); experiment: compounds binding XIP fragment 251-270 – biochemical, small-molecule microarray, fluorescence 635/667 nm, 0.5 µg/mL protein, primary screen (AID 1183); conditions: fluorescence 635 nm, higher = more signal
[13] = blood-stage malaria parasite viability loss – strain 3D7, DAPI fluorescence, 100 nL, primary screen (AID 1184);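 note: parasites grown inside human red blood cells in medium with human serum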; conditions: P. falciparum 3D7 growth, 3 d, higher = more signal
[14] = molecular target: Homeobox protein Hox-A13 (Mus musculus) (UniProt Q62424); experiment: disruptors of Hoxa13 oligonucleotide interaction – biochemical, fluorescence polarization, labeled oligonucleotide, primary screen (AID 1185); conditions: Hoxa13:DNA binding, 15 min, higher = more signal, called active from +8 up or from −8 down
[15] = blockers of DNA damage checkpoint Chk1 activation – imaging, HeLa, hydroxyurea, phospho-Chk1 antibody, percent positive cells, primary screen (AID 1186); conditions: hydroxyurea-induced phospho-Chk1 immunofluorescence imaging, higher = more signal
[16] = blockers of DNA damage checkpoint Chk1 activation – imaging, HeLa, hydroxyurea, phospho-Chk1 nuclear intensity, primary screen (AID 1187); conditions: hydroxyurea-induced phospho-Chk1 immunofluorescence imaging, higher = more signal

Dihydroorotate dehydrogenase (quinone), mitochondrial (Plasmodium falciparum (isolate 3D7)), sequence (Q08210 whole entry, looked up): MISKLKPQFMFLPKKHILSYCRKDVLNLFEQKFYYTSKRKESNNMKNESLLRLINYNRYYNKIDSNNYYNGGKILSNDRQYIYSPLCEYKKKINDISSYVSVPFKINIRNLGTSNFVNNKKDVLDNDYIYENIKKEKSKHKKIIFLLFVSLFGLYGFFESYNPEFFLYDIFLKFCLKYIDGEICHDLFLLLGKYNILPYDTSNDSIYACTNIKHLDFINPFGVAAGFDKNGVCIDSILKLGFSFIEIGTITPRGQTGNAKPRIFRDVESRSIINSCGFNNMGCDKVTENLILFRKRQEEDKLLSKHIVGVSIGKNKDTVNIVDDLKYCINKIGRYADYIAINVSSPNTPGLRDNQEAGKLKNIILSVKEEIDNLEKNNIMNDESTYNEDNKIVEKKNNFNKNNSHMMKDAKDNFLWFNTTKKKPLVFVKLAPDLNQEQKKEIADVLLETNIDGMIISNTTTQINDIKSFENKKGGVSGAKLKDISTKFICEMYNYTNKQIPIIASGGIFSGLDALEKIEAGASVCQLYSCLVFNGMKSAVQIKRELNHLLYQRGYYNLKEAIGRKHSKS
Homeobox protein Hox-A13 (Mus musculus), sequence (Q62424 whole entry, looked up): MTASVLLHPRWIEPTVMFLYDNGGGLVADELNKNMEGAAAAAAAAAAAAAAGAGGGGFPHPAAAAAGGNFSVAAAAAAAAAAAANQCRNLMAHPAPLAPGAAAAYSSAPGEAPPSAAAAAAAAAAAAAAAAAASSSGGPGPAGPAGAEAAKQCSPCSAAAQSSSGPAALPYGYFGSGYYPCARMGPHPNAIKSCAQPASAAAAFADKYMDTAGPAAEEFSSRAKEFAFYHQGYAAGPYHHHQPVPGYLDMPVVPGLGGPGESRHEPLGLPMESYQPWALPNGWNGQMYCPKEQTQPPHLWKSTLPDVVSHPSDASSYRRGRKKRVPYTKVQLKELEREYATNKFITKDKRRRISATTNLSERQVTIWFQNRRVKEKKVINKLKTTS
E3 ubiquitin-protein ligase XIAP (Homo sapiens), sequence (P98170 whole entry, looked up, the tested form may be a part): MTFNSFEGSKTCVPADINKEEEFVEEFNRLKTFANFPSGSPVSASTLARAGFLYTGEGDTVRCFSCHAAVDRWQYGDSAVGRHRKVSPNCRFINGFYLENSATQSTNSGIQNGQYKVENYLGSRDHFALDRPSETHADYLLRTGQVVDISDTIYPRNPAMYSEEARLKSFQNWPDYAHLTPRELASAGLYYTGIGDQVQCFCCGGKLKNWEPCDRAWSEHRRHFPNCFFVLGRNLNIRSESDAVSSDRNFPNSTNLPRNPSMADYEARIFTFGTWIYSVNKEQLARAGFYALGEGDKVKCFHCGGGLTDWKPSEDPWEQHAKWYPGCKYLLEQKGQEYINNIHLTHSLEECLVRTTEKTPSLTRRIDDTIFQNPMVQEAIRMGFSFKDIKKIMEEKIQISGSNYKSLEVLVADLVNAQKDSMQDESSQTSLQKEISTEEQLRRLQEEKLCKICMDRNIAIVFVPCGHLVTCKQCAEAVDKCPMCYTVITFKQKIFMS

| Compound | z-score [1] | z-score [2] | z-score [3] | composite z-score [4] | z-score [5] | z-score [6] | z-score [7] | z-score [8] | z-score [9] | composite z-score [10] | composite z-score [11] | composite z-score [12] | z-score [13] | z-score [14] | z-score [15] | z-score [16] |
| --- | --- | --- | --- | --- | --- | --- | --- | --- | --- | --- | --- | --- | --- | --- | --- | --- |
| COc1ccc(CCNC(=O)[C@@H]2c3ccccc3C(=O)N(Cc3ccc(OC(F)(F)F)cc3)[C@H]2c2ccc(CO)cc2)cc1 | 0.697 | -0.484 (inactive) | -0.0601 (inactive) | 0.274 (inactive) | 1.52 (inactive) | -0.419 (inactive) | -0.344 (inactive) | -1.06 (inactive) | 0.53 | -0.228 | 0.987 (inactive) | 0.486 | -0.756 | -4.53 (inactive) | -0.232 (inactive) | -0.312 (inactive) |
| Cc1cc(C)c(C(O)C2C=CC3C(=O)N(c4ccccc4)C(=O)C3N2Nc2ccc(C#N)cc2)c(C)c1 (stereo not drawn) | -0.833 | 0.011 (inactive) | 0.0952 (inactive) | 0.623 (inactive) | 1.26 (inactive) | 0.384 (inactive) | -0.232 (inactive) | -0.185 (inactive) | -0.451 | -0.253 | 1.69 (inactive) | 0.432 | -0.558 | 0.783 (inactive) | 0.0661 (inactive) | 0.0947 (inactive) |
| O=C1C2C=CC(C(O)c3ccc(B(O)O)cc3)N(Nc3ccccc3)C2C(=O)N1c1ccccc1 (stereo not drawn) | -1.28 | -0.841 (inactive) | -1.35 (inactive) | -0.395 (inactive) | 0.546 (inactive) | 0.0003 (inactive) | 0.17 (inactive) | -0.346 (inactive) | -1.59 | 0.0623 | 0.158 (inactive) | -0.197 | -0.545 | -3.99 (inactive) | -0.149 (inactive) | -0.329 (inactive) |
| COC(=O)[C@@]1(Cc2ccc(OC)cc2)[C@H]2c3cc(C(=O)N4CCCC4)n(Cc4ccccn4)c3C[C@H]2CN1C(=O)c1ccccc1 | -1.73 | 2.39 (inactive) | -1.07 (inactive) | 0.81 (inactive) | 0.743 (inactive) | 1.13 (inactive) | -0.564 (inactive) | 0.147 (inactive) | -2.2 | 0.0379 | -0.22 (inactive) | 0.329 | -1.43 | -5.86 (inactive) | 0.613 (inactive) | 0.451 (inactive) |
| C=CC[C@@]1(C(=O)N2CCOCC2)N=C(c2ccc(OCCCO)cc2)O[C@@H]1c1ccccc1N=[N+]=[N-] | -0.268 | -1.24 (inactive) | -1.64 (inactive) | 0.443 (inactive) | -0.236 (inactive) | 0.367 (inactive) | 0.992 (inactive) | 0.123 (inactive) | -1.33 | 0.117 | 1.18 (inactive) | 0.598 | -1.75 | -3.44 (inactive) | -0.217 (inactive) | -0.141 (inactive) |
| COC(=O)c1ccc(C(O)C2C=CC3C(=O)N(c4ccccc4)C(=O)C3N2Nc2ccc(C#N)cc2)o1 (stereo not drawn) | -0.407 | -0.959 (inactive) | -0.582 (inactive) | -0.847 (inactive) | 1.38 (inactive) | 0.0055 (inactive) | -1.52 (inactive) | -0.249 (inactive) | -0.357 | -0.22 | 0.324 (inactive) | 0.37 | 0.229 | -3.24 (inactive) | -0.645 (inactive) | -0.852 (inactive) |
| C=C[C@H](C)[C@@H](O)c1ccc(O)c2ccccc12 | 0.146 | -12.2 (active) | -1 (inactive) | -0.177 (inactive) | 1.03 (inactive) | 0.248 (inactive) | 0.537 (inactive) | 0.445 (inactive) | -0.791 | -0.0622 | -0.233 (inactive) | 0.507 | -0.935 | -2.67 (inactive) | 0.736 (inactive) | 0.841 (inactive) |
| C=C(CCCC)/C(=C/C[C@H](OC(C)=O)c1ccc(CO)o1)c1cnc2ccccc2c1 | -0.0826 | -0.143 (inactive) | -0.735 (inactive) | -6.03 (inactive) | 1.58 (inactive) | 1.66 (inactive) | 0.18 (inactive) | 0.284 (inactive) | 0.137 | 0.0426 | 0.0563 (inactive) | 0.515 | -0.867 | -5.74 (inactive) | 0.0298 (inactive) | -0.0373 (inactive) |
| CC(C)C[C@@H]1NC(=O)[C@H]2C[C@@H](C(=O)NCCCCCNC(=O)CS)[C@@H](c3cccc(OCCO)c3)N2C1=O | 0.265 | -0.45 (inactive) | -0.229 (inactive) | 0.0225 (inactive) | 0.326 (inactive) | -0.0734 (inactive) | 0.346 (inactive) | -0.663 (inactive) | -0.492 | 0.379 | 1.38 (inactive) | 0.713 | -0.159 | -3.89 (inactive) | -0.351 (inactive) | 0.184 (inactive) |
| COCCOC(=O)N1C(=O)[C@@]2(c3cc(C#CCNC(N)=O)ccc31)[C@H](C(=O)N1CCN(c3ncccn3)CC1)[C@H]1C(=O)O[C@H](c3ccccc3)[C@H](c3ccccc3)N1[C@@H]2c1ccccc1OCCO | 0.841 | 2.3 (inactive) | 0.0815 (inactive) | 0.373 (inactive) | 0.669 (inactive) | 3.47 (inactive) | 0.559 (inactive) | -0.438 (inactive) | 0.147 | 0.0611 | 1.56 (inactive) | 0.588 | -2.4 | -1.39 (inactive) | 0.197 (inactive) | 0.886 (inactive) |
| COc1ccc(C#Cc2ccc3c(c2)[C@]2(C(=O)N3)[C@H](c3ccc(O)cc3)N3[C@H](c4ccccc4)[C@H](c4ccccc4)OC(=O)[C@H]3[C@@H]2C(=O)N2CCCCCCC2)cc1 | -0.527 | -1.15 (inactive) | 0.0901 (inactive) | -1.4 (inactive) | 1.44 (inactive) | -0.404 (inactive) | -0.525 (inactive) | -0.469 (inactive) | 0.326 | 0.536 | 0.59 (inactive) | 0.644 | -2.08 | 3.13 (inactive) | -0.184 (inactive) | -0.0916 (inactive) |
| C=C(COC)/C(=C/C[C@H](OC(=O)c1ccncc1)c1cccc(OCCO)c1)c1cc(C(=O)OC)ccc1OC | 0.13 | -0.0964 (inactive) | 0.544 (inactive) | -2.67 (inactive) | -0.21 (inactive) | -0.42 (inactive) | 0.629 (inactive) | 0.237 (inactive) | 0.406 | -0.102 | 1.46 (inactive) | 0.153 | -2.96 | -4.05 (inactive) | -0.681 (inactive) | -0.764 (inactive) |
| O=C1[C@]2(CO)C=C(Br)[C@@H](C[C@@H]2c2ccccc2)[C@@]12CO2 | 1.09 | -4.57 (inactive) | -0.0768 (inactive) | -0.172 (inactive) | -0.884 (inactive) | 0.184 (inactive) | 0.613 (inactive) | 0.585 (inactive) | -0.333 | -0.102 | -0.0567 (inactive) | 0.0525 | 0.808 | -2.52 (inactive) | -0.0932 (inactive) | -0.0264 (inactive) |
| COC(=O)[C@@]1(Cc2ccccc2)[C@H]2c3cc(C(=O)N(C)C)n(Cc4c(-c5ccccc5)noc4C)c3C[C@H]2CN1C(=O)c1ccccc1 | -1.19 | 1.56 (inactive) | -2.41 (inactive) | -0.403 (inactive) | 1.98 (inactive) | 0.337 (inactive) | -0.539 (inactive) | -0.971 (inactive) | -2.93 | 0.424 | 0.28 (inactive) | 0.12 | -1.74 | -2.59 (inactive) | 0.317 (inactive) | 0.0597 (inactive) |
| C=CCOC(=O)[C@@H]1[C@H]2C(=O)O[C@H](c3ccccc3)[C@H](c3ccccc3)N2[C@H](c2ccc(OCCOC(=O)[C@@H]3C[C@@H]4C(=O)N[C@@H](Cc5ccccc5)C(=O)N4[C@@H]3c3cccc(OCCO)c3)cc2)[C@@]12C(=O)Nc1ccc(I)cc12 | 0.134 | 1.94 (inactive) | 0.375 (inactive) | -0.0168 (inactive) | 2.17 (inactive) | 2.94 (inactive) | 0.421 (inactive) | -0.463 (inactive) | 0.318 | 0.434 | 0.299 (inactive) | 0.738 | -1.69 | -0.282 (inactive) | 0.0948 (inactive) | 0.608 (inactive) |
| COc1ccc(C#Cc2ccc3c(c2)[C@]2(C(=O)N3)[C@H](c3ccc(O)cc3)N3[C@H](c4ccccc4)[C@H](c4ccccc4)OC(=O)[C@H]3[C@@H]2C(=O)NC[C@H](O)c2ccccc2)cc1 | -0.689 | 1.81 (inactive) | -2.56 (inactive) | -3.64 (inactive) | 0.325 (inactive) | 2.71 (inactive) | 0.106 (inactive) | 0.105 (inactive) | -4.1 | -0.0749 | 0.265 (inactive) | 0.707 | -1.05 | -0.173 (inactive) | 0.0646 (inactive) | 0.385 (inactive) |
| CC(C)Cc1ccc(CN2CC[C@@H](NS(=O)(=O)c3ccccc3)C2)cc1 | -0.788 | -14.2 (active) | -1.73 (inactive) | -0.371 (inactive) | -0.0126 (inactive) | -1.21 (inactive) | -20.5 (active) | -19.9 (active) | -1.03 | -0.178 | -0.479 (inactive) | 0.0054 | -0.438 | -4.79 (inactive) | -0.853 (inactive) | -1.1 (inactive) |
| O=c1oc(-c2ccccc2)nc2cc(Br)ccc12 | -0.284 | -2.41 (inactive) | 0.0202 (inactive) | 0.336 (inactive) | 0.0493 (inactive) | 1.6 (inactive) | -0.117 (inactive) | -0.39 (inactive) | -0.194 | 0.208 | -0.208 (inactive) | -0.0114 | 1.64 | 4.46 (inactive) | 0.208 (inactive) | 0.0639 (inactive) |
